Laboratory results published in PubChem BioAssay AID777 (Sanford-Burnham Center for Chemical Genomics, 2007).
The whole screen tested about 96,000 compounds, of which about 19,000 (20%) were called active.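 How the source made its calls: active means blocking of liver enzyme CYP2C9 beyond about 50% at 5 µM (limit read from the data); inactive means the rest.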 Not all results are given here.

Target: Cytochrome P450 2C9 (Homo sapiens) (UniProt P11712)
Assay: blockers of cytochrome P450 2C9 activity – biochemical, luminescence, ADME assay, primary screen (AID 777)
Settings: CYP2C9 Supersomes, luciferin-H conversion, at 5 µM, stronger effect = higher value

Sequence of Cytochrome P450 2C9 (Homo sapiens) (P11712 whole entry, looked up): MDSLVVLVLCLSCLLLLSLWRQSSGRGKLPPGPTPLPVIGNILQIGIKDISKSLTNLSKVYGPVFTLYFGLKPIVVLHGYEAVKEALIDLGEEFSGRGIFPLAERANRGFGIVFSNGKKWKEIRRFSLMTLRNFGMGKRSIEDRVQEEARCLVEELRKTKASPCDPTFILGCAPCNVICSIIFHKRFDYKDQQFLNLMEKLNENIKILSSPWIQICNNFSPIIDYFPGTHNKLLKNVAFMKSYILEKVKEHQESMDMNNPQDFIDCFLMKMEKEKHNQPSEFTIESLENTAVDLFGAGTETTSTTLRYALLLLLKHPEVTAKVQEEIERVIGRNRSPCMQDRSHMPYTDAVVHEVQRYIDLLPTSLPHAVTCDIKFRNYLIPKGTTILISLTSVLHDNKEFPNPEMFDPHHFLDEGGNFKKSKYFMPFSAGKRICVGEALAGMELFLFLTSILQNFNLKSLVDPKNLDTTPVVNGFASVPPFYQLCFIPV

inhibition, active:
CCOC(=O)CSC1=C(C#N)C(c2sccc2C)CC(=O)N1 (configuration not stated) 54.8%, CCOc1ccccc1C1CC(c2ccc(Cl)cc2)Nc2nc(N)nn21 (configuration not stated) 51.1%, Cc1cccc(C(=O)N2CCCN(C(=O)c3cccc(C)c3)CC2)c1 70.4%, CCCCn1c(SCc2ncc(-c3ccccc3)o2)nc2cc(S(N)(=O)=O)ccc21 54.5%, COc1ccccc1N1CCN(C(=O)c2cn(-c3ccccc3)nc2-c2cccnc2)CC1 92%, C=CCn1c(SCc2c(C(=O)OC)sc(N)c2C(=O)OC)nnc1-c1ccc(Cl)cc1 79%, CO/N=C(/CS(=O)(=O)c1ccc(Br)cc1)c1ccc(OC)cc1 91.6%, FC(F)(F)c1cnc(Oc2ccccc2-c2nnc(-c3ccc(Cl)cc3)o2)c(Cl)c1 81.1%, CCOc1ccc(CN(Cc2ccco2)S(=O)(=O)c2ccc(-n3cnnn3)c(OC)c2)cc1 65.1%, O=C1c2ccccc2S(=O)(=O)N1CC(O)Cn1c2ccccc2c2ccccc21 (configuration not stated) 94.4%, CC(N=Cc1nc(-c2ccccc2)oc1O)c1ccccc1 (configuration not stated) 66.7%, CC1=C(C(=O)Nc2ccccc2)C(c2cccs2)C(C#N)=C(SCC#N)N1 (configuration not stated) 87.5%

inhibition, inactive:
CCOc1ccc(-c2nnn(CC(=O)N3CCN(c4ccc(F)cc4)CC3)n2)cc1OCC -6.1%, O=C(Nc1nnc(CCOCCOCCc2nnc(NC(=O)c3ccco3)s2)s1)c1ccco1 19.4%, COCc1cc(C)nc(Nc2cc(C)ccc2C)c1C#N 15.6%, NC(=O)c1ccccc1NC(=O)c1ccccc1F -7.7%, O=C(c1ccccc1)c1cc(-c2ccccn2)c(N2CCOCC2)s1 25%, CCCNC(=S)NC1CC2CCCC(C1)N2CC(C)C (configuration not stated) -4.2%, CCC1CCCCN1CCCNC(=O)C1CCC(Cn2c(=O)[nH]c3ccccc3c2=O)CC1 (configuration not stated) 1.7%, CSc1nnc2c(n1)OC(c1ccsc1)N(C(C)=O)c1ccccc1-2 (configuration not stated) 10%, O=C1NC(c2cc3c(cc2Cl)OCO3)Oc2ccccc21 (configuration not stated) 26.5%, CCCS(=O)(=O)N1CCC(C(=O)NCCc2ccc(OC)c(OC)c2)CC1 -5.4%, O=c1[nH]c(-c2ccccc2)c(-c2ccccc2)[nH]1 17.9%, CCCCN(CCCC)C(=O)CCS(=O)(=O)c1ccc2c(c1)n(C)c(=O)c(=O)n2C 14.4%, CCOC(=O)N1CCN(C(=O)c2nn(-c3ccc(C)cc3)c(=O)c3c2c2ccccc2n3C)CC1 8.8%, COC(=O)[C@H](Cc1ccccc1)NC(=O)Nc1ccc(S(N)(=O)=O)cc1 1.6%, Cc1ccc(C(=O)CS(C)(=O)=O)cc1 -4.7%, COC(=O)Cc1cc(=O)oc2c(C)c(O)ccc12 -19.4%, Nn1cnnc1N/N=C/c1cc([N+](=O)[O-])c(Cl)cc1Cl 16.5%, COc1ccc(-n2nnnc2SCC(=O)c2ccc(OC)c(OC)c2)cc1 45.6%, CCCOc1ccccc1C(=O)NCCCC(=O)O -8.2%, COCCCN1C(=O)C(=O)/C(=C(/O)c2ccc3c(c2)CC(C)O3)C1c1cccnc1 (configuration not stated) -1%, N#Cc1ccc(Oc2cc(C(F)(F)F)nc(-c3ccccn3)n2)cc1 42%, COc1ccc(-n2c(SCC(=O)Nc3sc4c(c3C#N)CCCC4)nnc2-c2ccc(O)cc2)cc1 33.9%, O=S(=O)(c1ccc(Br)cc1)n1ccc2ccccc21 -2.4%, O=C(Cn1nc(C(F)(F)F)c2c1CCC2)NCc1ccc(F)cc1 -216%, CC(=O)Oc1ccc(C(C)=O)c2c1OCCO2 -9.3%, COc1ccc(C)cc1NC(=O)CSc1nc(SC)ns1 -3.2%, CC(=O)Nn1cc2c(=O)n(C)c(=O)n(C)c2c1 -1.4%, COc1ccc(C2C3=C(OC(C)=O)c4ccccc4C3=Nc3c2c(=O)n(C)c(=O)n3C)cc1 (configuration not stated) 7.6%, Cc1nc(NCc2ccccc2)c(C(N)=O)c2c1COC(C)(C)C2 2.7%, C#CCN1CC(C)/C(=N/O)CC1C (configuration not stated) -28.8%, COc1ccc(/C=N\NC(=O)c2sc(N)nc2C)cc1OC 5.4%, CCOC(=O)CC1=CC(=O)Nc2ccccc2N1 7.1%, CCOC(=O)c1nc(C)n(-c2ccc(Cl)cc2Cl)n1 -0.6%, Cc1ccc(Cn2nnc3c(=O)n(CC(=O)N4CCCCC4)cnc32)cc1 -4.1%, COc1ccc(C(C(O)C(=O)c2c[nH]c3ccccc23)N2CCN(c3ccccc3)CC2)cc1 (configuration not stated) 26.9%, CC(NC(=O)c1ccco1)C(=O)Nc1nc(-c2ccccn2)cs1 (configuration not stated) 9.7%, CC/S(CC1CC1(Cl)Cl)=N\S(=O)(=O)c1ccc(C)cc1 (configuration not stated) -9%, CN(C(=O)CSc1nc(C2CC2)nc2ccccc12)c1nc(-c2ccccc2)cs1 39.9%, CC(=O)N1CCCc2cc(S(=O)(=O)CCC(=O)N3CCN(c4ccccc4)CC3)ccc21 -45.2%, COc1ccc(-n2c(SCC(=O)Nc3ccc4c(c3)OCO4)nnc2C(C)N2CCCCC2)cc1 (configuration not stated) 20.2%
